Compound activity (PubChem)
LmPK inhibitor = inhibitors of Leishmania mexicana pyruvate kinase. Q27686. purified LmPK, Kinase-Glo ATP luminescence, 1 h. Potency, µM (top dose mostly 57.5 µM), for inactives: at the top dose activity change, negative = inhibition, actives largely listed as inhibitors. 290,000 tested, 0.37% active. AID 1721
Target sequence (Q27686 whole entry, looked up): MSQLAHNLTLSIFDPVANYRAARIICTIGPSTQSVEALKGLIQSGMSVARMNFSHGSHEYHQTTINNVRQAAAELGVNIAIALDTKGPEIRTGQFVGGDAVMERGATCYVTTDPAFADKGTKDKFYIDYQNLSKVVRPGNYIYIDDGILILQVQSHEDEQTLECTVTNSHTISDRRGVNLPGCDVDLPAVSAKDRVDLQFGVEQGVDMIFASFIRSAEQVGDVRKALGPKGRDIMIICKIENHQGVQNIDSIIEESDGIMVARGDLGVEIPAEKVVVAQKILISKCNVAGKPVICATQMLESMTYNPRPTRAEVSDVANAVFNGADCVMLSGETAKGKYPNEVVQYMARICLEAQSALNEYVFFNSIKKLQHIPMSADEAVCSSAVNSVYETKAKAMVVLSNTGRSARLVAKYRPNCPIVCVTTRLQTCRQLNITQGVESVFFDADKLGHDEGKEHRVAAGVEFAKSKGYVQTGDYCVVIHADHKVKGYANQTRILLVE
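0.1 nM LmPK, 0.5 mM PEP, 0.1 mM ADP; 50 mM imidazole pH 7.2, 7 mM MgCl2, 50 mM KCl; 1 h RT. Kinase-Glo luminescence readout, normalized to no-enzyme (full inhibition) and uninhibited wells.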
RE007 growth inh = less growth of the S. pombe RE007 Vpr strain; 360,000 tested, 0.21% active; AID 651644; S. pombe RE007 Vpr strain, BacTiter-Glo ATP luminescence, 24 h; Potency, µM (series often up to 92.2 µM), for the others: at the highest dose activity change, negative = less growth, actives largely listed as inhibitors; active = well fitted falling curve with a large enough effect; inconclusive = small, poorly fitted or top-dose-only effect; inactive = no such curve, though single readings can be large or run the other way; also: nearly all actives have a fitted effect of over 50% in size
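Fission yeast RE007 carrying one integrated HIV-1 vpr copy, seeded at OD 0.01 in PMG+AL medium with 23 nL pinned compound. Grown 24 h at 30 degrees; viability read by BacTiter-Glo luminescence after 5 min.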
Sm TGR inh = blocks Schistosoma mansoni thioredoxin glutathione reductase; purified TGR, DTNB reduction, TNB absorbance 405 nm; 360,000 tested, 3% active; Potency, µM (highest dose often 114 µM), for inactives: top-dose activity change, negative = inhibition, most hits filed as inhibitors; also: nearly all actives have a fitted effect of over 60% in size
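First, TGR (20 nM dispensed) and NADPH were mixed with compound. Second, a 15 min room-temperature incubation followed. Third, further NADPH and then DTNB were added to start the reaction. Finally, TNB absorbance was monitored kinetically.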
TbPYK inhibitor = inhibitors of Trypanosoma brucei pyruvate kinase | TbPYK enzyme, Kinase-Glo Plus ATP luminescence, 45 min | Potency, µM (top dose mostly 76.8 µM), for the others: at the top dose activity, negative = inhibition, usual class: inhibitors | 410,000 tested, 0.12% active | Q57TT1; also: nearly all actives have a fitted effect of over 50% in size
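Glycolytic pyruvate kinase of T. brucei was incubated with substrate, test compound and 130 uM ADP for 45 minutes at room temperature. Luminescent Kinase-Glo Plus signal was measured after 10 minutes.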
The depositor's hits bear a star; ? = inconclusive; . = no result given; [ ] = another dose, or the depositor's remark. Sampled rows, rich in hits. Any-hit rate of the full collection: about 3%. Unless noted, calls follow the shape of the dose curve; as a rule, active = well fitted curve in the direction sought with a large enough effect; inconclusive = small, poorly fitted or top-dose-only effect, or another doubt; inactive = no such curve, though single readings can be large; an effect the other way counts as inactive or inconclusive. % is scaled to controls: 0 for no effect and ±100 for the full control effect; potency is read from the fitted curve at half-maximal effect.

SMILES | LmPK inhibitor | RE007 growth inh | Sm TGR inh | TbPYK inhibitor
CC(=O)c1c(C)n(-c2ccc(Cl)cc2)c2ccc(OC(=O)COc3ccccc3)cc12 | . | . | 5% | -7%
O=C(CNC(=O)OCc1ccccc1)Nc1ccc(F)cc1 | . | -19% | -12% | 2%
O=C(c1ccccc1)c1ccc2nc(-c3ccco3)c(-c3ccco3)nc2c1 | -4% | -3% | . | ?
CCOc1ccc(N=C/C=C/c2ccccc2)c(O)c1 | -13% | -30% | 40µM* | -12%
Cc1ccc([C@@H]2[C@@H]3C(=O)N(c4ccccc4)C(=O)[C@@H]3[C@]3(C)C(=O)N(Cc4ccccn4)CC(=O)N23)o1 | -1% | 2% | ? | -1%
CCn1c(-c2cc(Cl)ccc2OC)n[nH]c1=S | ? | 38% | 0% | 11µM*
CCCN1CCN(c2ncnc3sc(C(=O)Nc4ccc(C(C)C)cc4)c(C)c23)CC1 | . | . | 1% | -5%
COc1cc(C2c3c(n[nH]c3C)C(=O)N2c2ccc(C)cc2)ccc1O (stereo not given) | 0% | 23% | ? | 0%
O=C(O)CCC(=O)Nc1ccc2c(c1)Cc1cc(NC(=O)CCC(=O)O)ccc1-2 | -1% | 52% | -8% | -6%
Cc1ccc(-c2cc(C(F)(F)F)n3nc(C(=O)Nc4sc5c(c4C#N)CCC(C)C5)cc3n2)cc1 (stereo not given) | . | . | 8% | -5%
COc1ccc(NS(=O)(=O)c2c(F)cccc2F)cc1S(=O)(=O)N1CCOCC1 | . | 22% | 40µM* | -9%
O=C1C2C3C=CC(O3)C2C(=O)N1CC(O)c1ccccc1 (stereo not given) | 3% | -15% | 11µM* | -3%
C=CCn1c(-c2cc(Cl)ccc2OC)n[nH]c1=S | 13µM* | 13% | 5% | ?
CCOc1ccc(N2C(=O)/C(=C\c3cccs3)C(=O)NC2=S)cc1 | -4% | -6% | 8.9µM* | ?
CN(Cc1nc(C(c2ccccc2)c2ccccc2)no1)CC1COCCO1 (stereo not given) | 14µM* | 23% | 2% | 4%
CC(=O)c1cccc(NC(=S)NC(=O)c2ccc(Cl)cc2)c1 | 4% | 6% | -20% | 4%
O=C(NCc1ccccn1)c1ccco1 | -3% | -4% | 50µM* | 5%
CCS(=O)(=O)C1=NN2C(=N)/C(=C\c3ccc(OC(=O)c4ccco4)cc3)C(=O)N=C2S1 | -9% | 18% | 35µM* | 4%
CN(C)S(=O)(=O)c1cccc(-n2sc3ccccc3c2=O)c1 | -2% | -11% | ? | 4µM*
O=C(O)c1cccc(COc2ccccc2Cl)c1 | 14µM* | -10% | -4% | -17%
Cc1cn([C@H]2C[C@H](O)[C@@H](/C=C/C(=O)N3CCN(Cc4ccc(F)cc4)CC3)O2)c(=O)[nH]c1=O | . | -11% | . | -9%
O=c1c2ccccc2sn1-c1ccc(S(=O)(=O)N2CCCC2)cc1 | 9% | 0% | ? | 6.3µM*
O=C1/C(=C/c2ccc(O)cc2)COc2ccccc21 | -9% | ? | ? | ?
CS(=O)(=O)c1nc(S(=O)(=O)c2ccc(Cl)cc2)c(N2CCC(C(N)=O)CC2)s1 | 8% | -4% | 11µM* | 1%
NC(=O)COc1ccccc1C1=NO[C@@](CC(=O)O)(C(=O)Nc2ccc3c(c2)OCCO3)C1 | 0% | 3% | 18µM* | -8%
SMILES | LmPK inhibitor | RE007 growth inh | Sm TGR inh | TbPYK inhibitor
O=C(N/N=C/c1cc2c(cc1Br)OCO2)c1ccccn1 | ? | 11% | -3% | -6%
C=CCOC(=O)C(=O)/C=C/c1csc2ccccc12 | 9% | 15% | 28µM* | -6%
CC(C)c1ccc(/C=N/NC(=O)c2ccccn2)cc1 | 14µM* | 18% | -17% | -16%
O=C1/C(=C/c2ccco2)CCC1C1CCCC1 (stereo not given) | -8% | 3% | 50µM* | -3%
c1cncc(-c2nnc(-c3cccnc3)nn2)c1 | -27% | 22µM* | -2% | -19%
S=c1[nH]nc(COc2ccccc2)n1/N=C/c1c(Cl)cccc1Cl | 0% | -7% | -7% | -26%
Oc1c(C(c2ccccc2Cl)N2CCCC2)ccc2cccnc12 (stereo not given) | 0% | ? | ? | 42%
Cc1oc(-c2ccc(Cl)cc2)nc1CS(=O)CC(=O)NCc1ccco1 (stereo not given) | 1% | -8% | ? | -3%
OC(CN1CCCCC1)c1cc(-c2ccccc2)on1 (stereo not given) | . | . | . | -5%
CC1CCN(CC(=O)Nc2cccc([N+](=O)[O-])c2)CC1 | -6% | 6% | -16% | 0%
COC(=O)c1[nH]c2cc(OC)ccc2c1NC(=O)c1c(F)cccc1F | 3% | 6% | 0% | -4%
O=C(NNC(=S)NCc1ccco1)c1ccc(S(=O)(=O)N2CCOCC2)cc1 | 0% | 21% | 0% | -12%
COc1ccc(CC(=O)Nc2cc(Cl)ccc2C(=O)O)cc1 | 0% | 15% | -3%[57.1 µM] | -6%
CCS(=O)(=O)N1CCc2cc(C(=O)N3CCN(c4cccc(C(F)(F)F)c4)CC3)ccc21 | . | . | -5% | 3%
S=c1[nH]nc([C@@H]2C[C@H]2c2ccccc2)n1-c1ccccc1 | ? | -20% | -9% | 4µM*
CCc1ccc(-n2c(SCC(=O)NC(C)CC)nc3n[nH]c(C)c3c2=N)cc1 (stereo not given) | . | . | 13% | -3%
COc1cccc(OCc2cc(C(=O)N3CCC(c4ccncc4)CC3)no2)c1 | 0% | -11% | -3% | 1%
Cc1ccc(/C=C/C(=O)NCCc2ccccc2)o1 | -3% | 2% | 3.2µM* | ?
CCOC(=O)c1ccc(CN(Cc2ccc(Cl)cc2Cl)S(=O)(=O)c2cccc(Cl)c2)cc1 | . | . | 10% | 2%
CC[N+](C)(CC)CCCCOc1ccc2c(c1)C(=O)c1cc(OCCCC[N+](C)(CC)CC)ccc1-2 | -1% | ? | 5.6µM* | ?
CC(C)Cn1c(-c2ccc(S(=O)(=O)N3CCCC3)cc2)csc1=Nc1ccccc1 | . | . | -3% | 0%
CC1CCCC(NC(=O)NC(=O)CCl)C1C (stereo not given) | 1% | -8% | 2.8µM* | 3%
COc1ccccc1-c1nc(S(=O)(=O)c2ccc(Cl)cc2)c(N2CCCCCC2)o1 | . | . | ? | 0%
CCc1ccc(NC(=O)Cn2cnc3sc(C)c(S(=O)(=O)N4CCN(c5ccccc5OC)CC4)c3c2=O)cc1 | . | . | 4% | 4%
Cn1c2cc(Br)sc2c2cnn(Cc3c(F)cccc3F)c(=O)c21 | . | . | 25% | .
SMILES | LmPK inhibitor | RE007 growth inh | Sm TGR inh | TbPYK inhibitor
COc1ccc(C(=O)NC(=S)Nc2ccc(N3CCOCC3)cc2)cc1Cl | -10% | -21% | 20µM* | -1%
Cc1cccc(-n2nnnc2S(C)(=O)=O)c1 | . | . | 2.5µM* | -8%
COCC(=O)N1C[C@@H](C)[C@@H](OC)CN(C)C(=O)c2ccc(NC(=O)c3cnccn3)cc2OC[C@H]1C | . | 8% | . | .
Cc1nc(NC(=O)c2ccco2)sc1C(=O)O | 25µM* | ? | -10% | 25µM*
CCOC(=O)c1oc2ccccc2c1NC(=O)CCl | -4% | -11% | 5.6µM* | -1%
O=c1c2ccccc2sn1-c1cccc(Cl)c1 | . | 10µM* | . | 7.1µM*
O=C(NCCc1ccc(Cl)cc1)c1nc(-c2cccc(F)c2)n2c1CCCCC2 | . | . | -6% | -3%
